# Laboratory results published in ChEMBL document CHEMBL3988442, “University of Dundee, Small-Polar-MMV Screening Library” (2021).
# Tests used:
# [1] = target: T1, Aspartate--tRNA(Asp/Asn) ligase (Mycobacterium tuberculosis (strain ATCC 25618 / H37Rv)) (UniProt P9WFW3); assay: Assay for Asp RNA synthetase-1 from Mycobacterium tuberculosis; format: functional; set-up: scale not given: direction of the effect not stated beside the values; settings: 30 µM; note: in the data most compounds retested in dose-response had high values
# T1 sequence (whole entry): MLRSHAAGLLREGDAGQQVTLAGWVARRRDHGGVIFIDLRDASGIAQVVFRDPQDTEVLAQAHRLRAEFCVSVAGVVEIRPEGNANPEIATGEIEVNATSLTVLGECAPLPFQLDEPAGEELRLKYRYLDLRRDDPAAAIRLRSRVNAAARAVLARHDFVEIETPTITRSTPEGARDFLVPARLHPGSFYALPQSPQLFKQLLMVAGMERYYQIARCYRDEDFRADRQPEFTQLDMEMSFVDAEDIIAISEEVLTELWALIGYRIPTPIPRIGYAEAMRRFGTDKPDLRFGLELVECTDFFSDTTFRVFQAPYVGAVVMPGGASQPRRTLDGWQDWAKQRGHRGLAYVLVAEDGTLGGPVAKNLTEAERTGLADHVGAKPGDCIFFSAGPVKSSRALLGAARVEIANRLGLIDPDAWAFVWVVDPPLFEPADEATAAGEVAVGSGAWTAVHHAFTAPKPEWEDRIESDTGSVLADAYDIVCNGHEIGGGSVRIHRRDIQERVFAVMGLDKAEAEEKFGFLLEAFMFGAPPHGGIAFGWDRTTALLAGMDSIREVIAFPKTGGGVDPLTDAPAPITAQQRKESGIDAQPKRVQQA
# [2] = target: Shiga toxin 2 (Escherichia coli O157:H7) (UniProt P09385+P09386); assay: E. coli 0.157:H7 Shiga Toxin SOP - stx2 screening assay; format: functional; set-up: scale not given: direction of the effect not stated beside the values; settings: 30 µM
Compound,Percent Effect [1],Percent Effect [2]
CCN(CC)C(=O)CCn1ncc2c(Cl)cccc21,-1.07%,-23.7%
O=S(=O)(CCN1CCOC(Cn2cncn2)C1)c1ccccc1 (stereo unspecified),-2.75%,-7.21%
Cc1cccc(OCCC(=O)N(C)CCC#N)c1C,0.839%,8.57%
Cc1cnc(CNC(=O)NCc2cccnc2N(C)C)s1,-2.25%,-0.447%
Cc1cccc(C(=O)NCc2ccc(S(N)(=O)=O)cc2)n1,-0.577%,-16.4%
O=S(=O)(CCN1CCOC(Cn2cccn2)C1)C(F)(F)F (stereo unspecified),8.08%,191%
CS(=O)(=O)N1CCC(NC(=O)COc2ccc(Cl)c(Cl)c2)CC1,1.23%,-20.3%
Cn1ccnc1CN1CCN(CC(O)c2ccco2)CC1 (stereo unspecified),4.07%,20%
Cc1ccc(CN2CCc3c(C(=O)N(C)C)nn(C)c3C2)s1,1.82%,3.56%
CCc1ccc(NC(=O)N2C[C@H]3C[C@H](C(=O)NC)[C@@H](C2)O3)cc1,3.34%,-5.17%
Cc1cc(C[C@@H]2COC[C@@H]2NC(=O)CN2CCCN(C)CC2)on1,-1.58%,-5.15%
CSc1ncccc1C(=O)N1CCC(c2nc3c(C)cccc3[nH]2)CC1,3.63%,-17.2%
CCS(=O)(=O)N1CCC[C@]2(C(=O)N(C)C)CN(c3ncccn3)C[C@@H]2C1,2.53%,-34.5%
N#Cc1ccccc1OCCN1CCn2c(nnc2C2CC2)C1,-1.13%,-21.3%
CC(C)c1nc(C2CCCN(C(=O)CCCn3cncn3)C2)no1 (stereo unspecified),9.5%,9.71%
Cc1ccc(CN2C[C@@H]3COC[C@H](C(=O)N4CCCCO4)[C@@H]3C2)o1,1.57%,-5.34%
COc1ccccc1OCC(=O)NS(=O)(=O)c1ccccc1Br,5.46%,-14.2%
CC(NC1(CNC(=O)Cn2cccn2)CCOCC1)c1ccccc1 (stereo unspecified),-0.24%,10.6%
CC(NC(=O)COc1nc(C(C)(C)C)no1)c1ccco1 (stereo unspecified),-2.04%,16.4%
OC1(Cn2ccc3ncccc32)CCN(Cc2ccccn2)CC1,11.7%,-31.8%
CNc1snc(C)c1C(=O)N1CCCC(n2nc(C)cc2C)C1 (stereo unspecified),-8.77%,-3.59%
Cc1cccc(C(=O)Nc2ccc(OC3CCN(C)CC3)cc2)c1,0.862%,-60.2%
CCN(CCC(F)(F)F)C(=O)Nc1cccc(N2CCOCC2)c1,1.08%,-51.5%
O=C(COCC1CC1)N1CCCC(n2ccnc2)C1 (stereo unspecified),0.946%,-26.2%
CCCC(Nc1c(C#N)c(=O)n(C)c(=O)n1C)c1ccc(F)cc1F (stereo unspecified),-3.88%,4.48%
O=C(NCCc1ccc(Cl)s1)NCc1nnc2n1CCC2,2.25%,22.9%

Compound,Percent Effect [1],Percent Effect [2]
O=C(NCC1CC1)[C@H]1C[C@H]2OCC[C@H]2N(Cc2ccoc2)C1,2.61%,-11.8%
CN(Cc1ccon1)C(=O)C1CC(=O)N(Cc2ccncc2)C1 (stereo unspecified),5.91%,6.22%
COc1cccc(S(=O)(=O)NC2CNC(=O)C2)c1 (stereo unspecified),-3.48%,3.09%
COc1ccc(C2(CNC(C)c3nnc(C)o3)CCCCC2)cc1 (stereo unspecified),2.67%,-2.63%
CN(C)c1nccc(N2CCO[C@H]3CN(CC4CCOCC4)C[C@H]32)n1,-1.41%,-89.3%
COc1cc(C)nc(N2CCN(C(=O)CNC(C)(C)C)CC2)n1,-2.1%,-32.2%
CC(C)(C(=O)NCC1CC1)c1ccccc1F,-1.98%,-2.97%
Cc1nc(CN2CCCCC2Cn2cncn2)nc2ccccc12 (stereo unspecified),1.73%,-15.2%
CCn1ccnc1CNCC1CCCN1c1cc(NC)ncn1 (stereo unspecified),1.78%,-12.7%
CCC(=O)N1CCC(c2nnc(Cn3cccn3)n2C2CC2)CC1,-6.07%,-3.53%
CCn1cc(CN(C)S(=O)(=O)c2ccc(NC(C)=O)cc2)cn1,2.64%,-65.2%
CC1CN(C)c2ccccc2CN1C(=O)c1ccncc1 (stereo unspecified),6.3%,-12.6%
Cc1ccc(N2CCCN(C(=O)C3(C#N)CCCCC3)CC2)nn1,-0.989%,4.54%
O=S(=O)(c1ccccc1Cl)N1CCc2nc(C3CCNCC3)ncc2C1,-6.28%,-9.83%
O=C(c1ccnnc1)N1C[C@H]2CCC[C@@]2(COCC2CCOCC2)C1,3.07%,-0.366%
C[C@@H]1CN(C(=O)c2cccs2)C[C@]12CCN(CCN(C)C)C2=O,-0.228%,-8.44%
Cc1nc(CN2CCc3cncnc3C2)oc1C,-1.67%,-14.4%
CCCn1ncc2c(C(=O)Nc3cnn(CC)c3C)cc(C3CC3)nc21,-1.49%,-0.924%
CN(C)[C@H]1CCCCN(C(=O)CCc2csc(N)n2)C1,-1.18%,3.47%
COCC(=O)N1CCC[C@]2(C(=O)N(C)C)CN(c3ccccn3)C[C@@H]2C1,-2.71%,-6.93%
CCc1nc(CN2CCCN(C(=O)C(C)n3ccnc3)CC2)cs1 (stereo unspecified),-1.76%,8.27%
CN(CCc1ccccn1)S(=O)(=O)N1CCCC1c1ccco1 (stereo unspecified),2.3%,32.1%
CC(C)n1ncc2c1NC(=O)CSC2C(C)(C)C (stereo unspecified),-2.73%,-13.8%
Clc1ccccc1CN1CCc2nc(C3CCCCN3)ncc2C1 (stereo unspecified),1.4%,-35.9%
Cc1cnc(N2CC3(CCN(C(=O)c4ccoc4)C3)C2)nc1,0.713%,-36.5%
Cc1cc(-c2nn(C)c(Cl)c2CN2CCOCC(O)C2)no1 (stereo unspecified),-2.42%,16.3%

Compound,Percent Effect [1],Percent Effect [2]
CN(Cc1ccccn1)C(=O)[C@]12COC[C@H]1CN(Cc1cnn(C)c1)C2,-0.844%,-6.88%
Cc1cc(C)n(CC2CCCN2C(=O)c2cccc3[nH]ncc23)n1 (stereo unspecified),-2.45%,-17.6%
Cc1ccoc1C(=O)NC1CCN(Cc2csc3c(F)cccc23)CC1,-0.83%,-64.2%
NC(=O)NC(=O)CCN1CCCN(c2nccs2)CC1,1.54%,-33.2%
Fc1cccnc1CN1CCCCC1c1ccn2ccnc2n1 (stereo unspecified),1.4%,-17.1%
O=C(NCCNc1ccc(C(F)(F)F)cn1)c1cncc(Br)c1,3.26%,28.2%
CN(C)C(C(=O)N1CCCC1)c1ccccc1F (stereo unspecified),3.9%,-23.9%
Cc1cnn(CC2CCCN2C(=O)c2ccc(C(N)=O)cn2)c1 (stereo unspecified),-2.92%,11.5%
Cn1c(C(F)(F)F)nn(CCNC(=O)NCc2ccccc2)c1=O,-5.98%,-52.8%
CC(C)CCN1CC2(CCCN(C(=O)c3cscn3)C2)CCC1=O (stereo unspecified),8.2%,-13.4%
CC(C)CN(C)c1ccc(C(=O)N2CCCC2c2cnn(C)c2)cn1 (stereo unspecified),-2.28%,21%
Cc1nc2cc(=O)[nH]n2c(C)c1CC(=O)Nc1ccc2ccccc2n1,1.28%,36.5%
CS(=O)(=O)NC[C@]12COC[C@H]1CN(C(=O)C1CCCCC1)C2,7.93%,-3.53%
Cc1cc(C)c(CNC(=O)NCC(O)COc2ccccc2)c(=O)[nH]1 (stereo unspecified),4.61%,27.6%
CC(=O)NC1CCCN(C(=O)Nc2cnc3c(cnn3C(C)C)c2)C1 (stereo unspecified),-4.11%,18%
CN1CCN(c2cc(CNC(=O)c3ccc(=O)n(C)c3)ccn2)CC1,-4.9%,-0.684%
c1ccc(CCNC2CCc3ncnn3C2)nc1 (stereo unspecified),5.83%,-16.7%
Cc1cc(C(=O)NCc2ccnc(N3CCN(C)CC3)c2)c(C)s1,-3.03%,-30.4%
O=C(c1cc(Cl)cc(Cl)c1)N1CCN(c2nccs2)CC1,-0.345%,-14.9%
COc1c(CNC2CCCc3ccccc32)c(C(C)C)nn1C (stereo unspecified),-0.233%,-10.1%
CCS(=O)(=O)CCNC(=O)c1ccc(-c2ccc(C)cc2)cc1F,7.76%,-42.5%
CC(=O)N1CCCC(c2ccc(Nc3nc(C)cc(C)n3)cn2)C1 (stereo unspecified),-1.31%,3.11%
COCC(=O)N1CCC2(CC1)CC(CC(=O)NC1CC1)c1ccccc12 (stereo unspecified),-1.39%,9.56%
CC(=O)N1CCc2c(nc(-c3ccccn3)nc2N(C)CC(O)CO)C1 (stereo unspecified),-6.34%,26.6%
O=C(NCCCOCC1CC1)Nc1cccnc1N1CCOCC1,-1.34%,4.93%
CCOc1cc(/C=C/c2ncc(C(=O)O)s2)cc(Cl)c1OC,-1.24%,-0.531%

Compound,Percent Effect [1],Percent Effect [2]
Cc1cnc(CN2CCCC2c2noc(C)n2)cn1 (stereo unspecified),0.514%,4.6%
CNC(=O)CN1CCCC12CCN(C(=O)c1ccsc1)CC2,0.137%,-0.413%
CCNc1nc2c(s1)C(=O)CN(C(=O)NCCc1ccccc1)C2,2.72%,-10.6%
O=C(CCC1CCCO1)NS(=O)(=O)c1ccc(Cl)cc1 (stereo unspecified),-1.43%,21.6%
CCNC(=O)N(C)C(c1cccc(F)c1)c1ccccn1 (stereo unspecified),-4.31%,-5.85%
CCCn1c(C)c(CC(=O)NC)c2c1CC(C)(C)CC2=O,-1.07%,-13.3%
CC(C)n1cnc2c1C(C(=O)NCCC#N)N(Cc1ccccc1)CC2 (stereo unspecified),-1.11%,-31.8%
CSCC(CCO)NC(=O)Nc1cc(Br)ccc1C (stereo unspecified),3.02%,-10.3%
Cc1noc(CCCC(=O)NC(C)c2cn(-c3ccccc3)nn2)n1 (stereo unspecified),-5.92%,0.819%
CN1CCN(CC2CC2)C(=O)c2cnc(N3CC[C@@H](O)C3)nc21,3.75%,-9.73%
Cc1cc(NC(=O)NCC(C)N2CCc3ccccc32)no1 (stereo unspecified),2.59%,-1.83%
Cc1ccoc1C(=O)NCC(Cc1ccc(F)cc1)C(N)=O (stereo unspecified),-2.1%,9.66%
N#Cc1cn(C2CC2)c(=O)n(CC(O)c2ccc(OC(F)F)cc2)c1=O (stereo unspecified),1.23%,14%
Cc1nc(-c2ccc(Cl)s2)sc1C(=O)NCCS(N)(=O)=O,-0.408%,-17.2%
CC1CCCCN1c1nc2c(c(=O)[nH]1)CCN(Cc1cccnc1)C2 (stereo unspecified),1.98%,-8.32%
Cc1cccc(C(=O)N2CCCCC2c2ccc(CN(C)C)cc2)n1 (stereo unspecified),-2.28%,13.7%
Nc1nc2nc(C3CCCN(C(=O)c4cscn4)C3)ccc2s1 (stereo unspecified),0.603%,-35.5%
O=C1CCC2(CCCN(c3ncc(F)cn3)CC2)N1CC1CC1 (stereo unspecified),-1.91%,-3.81%
Cc1cnn(CC2CCCCN2CCCS(N)(=O)=O)c1 (stereo unspecified),-8.36%,-56.9%
NC(=O)CN1CCC(NC(=O)c2ccn(-c3cccc(F)c3)n2)CC1,2.51%,-20%
CC(CNCc1ccc(Cl)c(Cl)c1)Oc1ccccn1 (stereo unspecified),-0.523%,-59.8%
Cc1nn(C)c(C)c1C1CCCN1Cc1noc(C2CC2)n1 (stereo unspecified),6.1%,16.3%
CS(=O)(=O)NC[C@H]1OC[C@@H]2CCN(Cc3ccc(F)cc3)C[C@@H]21,0.903%,-21.2%
Cc1cccc(NC(=O)c2sccc2C)n1,-4.94%,-1.59%
COCCCn1c(CN2CCCC(O)C2)cnc1S(=O)(=O)C1CCCC1 (stereo unspecified),4.61%,-11.3%
